Source: ChEMBL document CHEMBL4808148, “HDAC6 screening dataset using tau-based substrate in an enzymatic assay yields selective inhibitors and activators” (2021)
Values joined by “and” are separate entries in the source; they are usually repeats but may differ in a detail not shown here. Equal entries are not always repeated. The whole screen tested about 5,600 compounds, of which about 150 (2.7%) showed an effect of 50% or more. Shown is part of a subset that was picked to be rich in strong results. Residues, ends and D or L forms follow the SMILES beside them.

What was measured:
[1] = target: T1, Protein deacetylase HDAC6 (Homo sapiens) (UniProt Q9UBN7); details: at 10 µM
T1 sequence (whole entry): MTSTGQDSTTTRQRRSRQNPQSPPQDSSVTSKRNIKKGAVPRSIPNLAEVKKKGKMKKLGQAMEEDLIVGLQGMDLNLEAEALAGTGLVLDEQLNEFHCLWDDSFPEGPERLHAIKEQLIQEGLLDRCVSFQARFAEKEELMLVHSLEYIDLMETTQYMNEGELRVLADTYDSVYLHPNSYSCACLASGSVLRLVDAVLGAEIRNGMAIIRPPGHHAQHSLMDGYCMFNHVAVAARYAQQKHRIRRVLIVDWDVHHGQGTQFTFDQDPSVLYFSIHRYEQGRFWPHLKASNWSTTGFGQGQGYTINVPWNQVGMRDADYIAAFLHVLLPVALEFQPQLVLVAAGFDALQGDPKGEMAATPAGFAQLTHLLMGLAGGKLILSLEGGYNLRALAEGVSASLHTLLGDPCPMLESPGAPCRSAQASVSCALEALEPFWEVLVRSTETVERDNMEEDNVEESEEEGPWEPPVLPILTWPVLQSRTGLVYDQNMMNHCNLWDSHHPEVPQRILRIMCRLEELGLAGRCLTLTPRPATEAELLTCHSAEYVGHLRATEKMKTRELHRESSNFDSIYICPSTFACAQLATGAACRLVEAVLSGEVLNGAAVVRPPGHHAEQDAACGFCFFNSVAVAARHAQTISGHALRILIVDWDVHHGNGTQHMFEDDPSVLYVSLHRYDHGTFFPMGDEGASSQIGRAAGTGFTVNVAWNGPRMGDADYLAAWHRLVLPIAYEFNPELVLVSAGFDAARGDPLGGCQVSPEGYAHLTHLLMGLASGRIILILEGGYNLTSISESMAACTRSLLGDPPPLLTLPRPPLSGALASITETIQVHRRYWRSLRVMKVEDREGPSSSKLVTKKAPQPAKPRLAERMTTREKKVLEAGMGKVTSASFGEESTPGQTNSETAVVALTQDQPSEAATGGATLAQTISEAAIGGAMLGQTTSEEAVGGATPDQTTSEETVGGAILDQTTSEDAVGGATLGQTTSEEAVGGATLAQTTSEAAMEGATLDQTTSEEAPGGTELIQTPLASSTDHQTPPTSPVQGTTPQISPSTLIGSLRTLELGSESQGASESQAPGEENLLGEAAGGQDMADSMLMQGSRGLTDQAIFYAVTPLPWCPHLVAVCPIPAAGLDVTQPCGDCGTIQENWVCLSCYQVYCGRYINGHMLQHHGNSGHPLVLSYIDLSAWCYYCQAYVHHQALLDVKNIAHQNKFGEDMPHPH

[2] = target: Protein deacetylase HDAC6 (Homo sapiens) (UniProt Q9UBN7); details: at 10 µM; remark: listed apart in the source

Molecule | inhibition [1] | inhibition [2] [%]
O=C(Nc1cccc(Cl)c1)c1ccccn1 | 97.2% | 
O=C(OCCO)c1ccccc1O | 0.47% | 
COCCN(C(=O)c1cc(OC)c(OC)c(OC)c1)c1nc(-c2ccccc2)cs1 | -3.54% | 
O=C(/C=C/c1cccc(F)c1)NC1CC1 | 8.47% | 
CC(C)C(=O)SCCCCC[C@H](NC(=O)OC(C)(C)C)C(=O)NC12CC3CC(CC(C3)C1)C2 | 52.4% | 
CC(=O)Nc1ccc(OC(C)=O)cc1 | -1.45% | 
Nc1ncnc2c1c(-c1ccc(Oc3ccccc3)cc1)nn2C1CCCC1 | -1.59% | 
C[C@H]1N=C(N(C)C)N=C(N)N1 | -1.55% | 
CCCCC/C=C\C/C=C\CCCCCCCC(=O)NCCCC(=O)O | 3.98% | 
Cc1cn2nc([C@@H]3CCCCN3C(=O)c3cc(Cl)ccc3NS(C)(=O)=O)cc2nc1N1CC[C@H](N)C1 | -2.52% | 
O=C(O)c1ccccc1NCCc1ccccc1 | 7.74% | 
CCO[C@@H](Cc1ccc(OCCn2c(C)ccc2-c2ccc(SC)cc2)cc1)C(=O)O | 46.3% | 
Cc1nc(NS(=O)(=O)c2ccc(N)cc2)oc1C | 32.6% | 
C[N+](C)(C)[C@@H](Cc1c[nH]c(=S)[nH]1)C(=O)[O-] | 0.31% | 
C[C@]12CC[C@@H](O)C[C@@H]1CC[C@@H]1[C@@H]2CC[C@]2(C)C(c3ccccc3)=CC[C@@H]12 | -2.46% | 
Cc1cc(O)c2c(c1)C(=O)c1cc(O)cc(O)c1C2=O | 90.2% | 
N=C1N[C@H]2[C@H](CS[C@H]2CCCCC(=O)O)N1 | 1.67% | 
O=c1c2c[nH]c3ccccc3c-2nn1-c1ccc(Cl)cc1 | 37.8% | 
O=C(N[C@H](Cc1ccccc1)C(=O)O)c1sc2cc(F)ccc2c1Cl | -0.15% | 
NC[C@H]1O[C@H](O[C@H]2[C@H](O[C@@H]3O[C@H](CO)[C@@H](O)[C@H]3O)[C@@H](O)[C@H](N)C[C@@H]2N)[C@H](N)[C@@H](O)[C@@H]1O | -5.95% and -3.47% | 
SATRAPLATIN, CHEMBL3833367 |  | -6.7
Cc1oc(-c2ccccc2)nc1CCOc1ccc(CC2SC(=O)NC2=O)c2sccc12 (centres undefined) | -4.87% | 

Molecule | inhibition [1] | inhibition [2] [%]
COC(=O)C1=C(C)N(C)C(C)=C(C(=O)OC)C1c1ccc(C(F)(F)F)cc1 | 1.92% | 
CCOC(=O)Nc1nc2ccccc2[nH]1 | 20.3% | 
COc1ccc(NS(=O)(=O)c2ccc(/N=N/c3ccc(O)c(C(=O)O)c3)cc2)nn1 | -4.06% | 
CC1CCC2C(C)(C)C3CC12CCC3(C)O (centres undefined) | 3.35% | 
Nc1ncnc2c1c(-c1cccc(OCc3ccccc3)c1)cn2[C@H]1C[C@H](CN2CCCC2)C1 | 8.87% | 
CC(=O)N1CCC[C@H]1C(=O)N[C@@H](Cc1cnc[nH]1)C(=O)N[C@@H](CO)C(=O)N[C@@H](CS)C(=O)N[C@@H](CC(N)=O)C(N)=O (Ac-PHSCN-NH2) | -4.4% | 
CNc1nc(C)nc(N[C@H]2CCC[C@@H](C(=O)NCc3ccc(C#N)cc3C(F)(F)F)C2)n1 | -6.75% | 
CCOCc1cc(OC)c(-c2ccc(C[C@H](NC(=O)c3c(F)cccc3F)C(=O)O)cc2)c(OC)c1 | -3.54% | 
COCc1nnc(N2CC(Oc3ccc(F)cc3Cl)C2)n1-c1ccc(OC)nc1 | -0.3% | 
Cc1cc(/C=C2\SC(=O)N(c3ccccc3)C2=O)c(C)n1-c1cccnc1 | 66.1% | 
CS(=O)(=O)c1ccc(-c2cnc(N)c(C(=O)Nc3ccccc3)n2)cc1 | 2.63% | 
O=C(/C=C/c1ccc2ccccc2n1)c1ccncc1 | 77.3% | 
O=c1c2ccccc2[se]n1-c1ccccc1 | 52.4% | 
Cn1ncc2c(N3CCOCC3)nc(-c3cccc(O)c3)nc21 | -1.99% | 
O=C(NO)c1cnc(N2CCN(S(=O)(=O)c3ccc4ccccc4c3)CC2)nc1 | 96.2% | 
COc1ccc(Nc2ccn(-c3ccccc3)n2)cc1 | 66.8% | 
O=C(NCc1ccc(OC(F)(F)F)cc1)C1c2ccccc2C(=O)N1C1CCOCC1 (centres undefined) | 1.11% | 
COC(=O)c1cc(OC)c2c(c1-c1c(CO)cc(OC)c3c1OCO3)OCO2 | -0.94% | 
CCC(=O)O[C@]1(C(=O)COC(C)=O)CC[C@H]2[C@@H]3C[C@H](C)C4=CC(=O)C=C[C@]4(C)[C@H]3[C@@H](O)C[C@@]21C | 1.57% | 
O=C(OCC(COC(=O)c1cccnc1)(COC(=O)c1cccnc1)COC(=O)c1cccnc1)c1cccnc1 | -1.03% | 
Cc1[nH]c(/C=C2\C(=O)Nc3ccc(F)cc32)c(C)c1C(=O)NCCN1CCCC1 | 2.96% | 
CN[C@@H]1[C@@H](O[C@H]2O[C@H](CO)[C@@H](N)[C@H](O)[C@H]2O)O[C@H]2C[C@@H](N)[C@H](O[C@H]3[C@H](O)[C@@H](O)[C@H](N)C[C@@H]3N)O[C@@H]2[C@@H]1O | 10.2% | 
